“And” between values parts separate entries of the source, which are not always exact repeats. Equal entries are not always repeated. Among all 5,500 compounds or so, about 2,000 (36%) were called active. About 18% were inconclusive and are not listed. Cut-off read from the data, not from the text of the source: active = normalized growth mostly below about 0.91 (no sharp cut-off); inconclusive = no clear call, values can overlap the other calls; inactive = mostly above about 0.92. Some of the results follow.
Experiment: chemical genetic growth profiling, strain panel (AID 1159580);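 note: tested at 20 µM; growth read once vehicle control cultures reached saturation at 30 °C; 1 = growth at the plate median or of vehicle wells; lower values mean less growth of the strain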
Details: growth OD

Measured: normalized growth

O=c1[nH]c2ccccc2n1C1CCN(CCCC(c2ccc(F)cc2)c2ccc(F)cc2)CC1
active: S. cerevisiae deletion strains, locus YLL001W, strain dnm1, stronger effect = lower value 0.893 | S. cerevisiae deletion strains, locus YLR320W, strain mms22, stronger effect = lower value 0.784 | S. cerevisiae deletion strains, locus YMR058W, strain fet3, stronger effect = lower value 0.897 | S. cerevisiae deletion strains, locus YMR205C, strain PFK2, stronger effect = lower value 0.859 | S. cerevisiae deletion strains, locus YNL248C, strain rpa49, stronger effect = lower value 0.878 | S. cerevisiae deletion strains, locus YOR001W, strain rrp6, stronger effect = lower value 0.817 | S. cerevisiae deletion strains, locus YOR083W, strain WHI5, stronger effect = lower value 0.857 | S. cerevisiae deletion strains, locus YOR270C, strain vph1, stronger effect = lower value 0.449 | S. cerevisiae deletion strains, locus YOR290C, strain snf2, stronger effect = lower value 0.638
inactive: S. cerevisiae deletion strains, locus YJR075W, strain HOC1, stronger effect = lower value 0.954 and 0.993 | S. cerevisiae deletion strains, locus YKL009W, strain mrt4, stronger effect = lower value 0.963 | S. cerevisiae deletion strains, locus YKL068W, stronger effect = lower value 0.993 | S. cerevisiae deletion strains, locus YKL085W, strain MDH1 (second series), stronger effect = lower value 0.99 | S. cerevisiae deletion strains, locus YKL085W, strain MDH1, stronger effect = lower value 0.99 | S. cerevisiae deletion strains, locus YKL160W, strain elf1, stronger effect = lower value 0.914 | S. cerevisiae deletion strains, locus YKL190W, strain CNB1, stronger effect = lower value 0.974 | S. cerevisiae deletion strains, locus YKR001C, strain vps1, stronger effect = lower value 0.939 | S. cerevisiae deletion strains, locus YKR026C, strain gcn3, stronger effect = lower value 1.03 | S. cerevisiae deletion strains, locus YKR091W, strain srl3, stronger effect = lower value 1.01 | S. cerevisiae deletion strains, locus YLL026W, stronger effect = lower value 0.988 | S. cerevisiae deletion strains, locus YLL041C, strain sdh2, stronger effect = lower value 1.02 | S. cerevisiae deletion strains, locus YLR027C, strain aat2, stronger effect = lower value 0.927 | S. cerevisiae deletion strains, locus YLR039C, strain RIC1, stronger effect = lower value 1.02 | S. cerevisiae deletion strains, locus YLR058C, strain SHM2, stronger effect = lower value 0.977 | S. cerevisiae deletion strains, locus YLR102C, strain apc9, stronger effect = lower value 0.993 | S. cerevisiae deletion strains, locus YLR113W, strain HOG1, stronger effect = lower value 0.967 | S. cerevisiae deletion strains, locus YLR221C, strain rsa3, stronger effect = lower value 0.932 | S. cerevisiae deletion strains, locus YLR258W, strain gsy2, stronger effect = lower value 0.981 | S. cerevisiae deletion strains, locus YLR262C, strain YPT6 (second series), stronger effect = lower value 1.06 | S. cerevisiae deletion strains, locus YLR262C, strain YPT6, stronger effect = lower value 1.04 | S. cerevisiae deletion strains, locus YLR268W, strain sec22, stronger effect = lower value 0.98 | S. cerevisiae deletion strains, locus YLR330W, strain CHS5, stronger effect = lower value 0.995 | S. cerevisiae deletion strains, locus YLR342W, strain FKS1 (second series), stronger effect = lower value 0.94 | S. cerevisiae deletion strains, locus YLR342W, strain FKS1, stronger effect = lower value 0.936 | S. cerevisiae deletion strains, locus YLR357W, strain rsc2, stronger effect = lower value 0.877 | S. cerevisiae deletion strains, locus YLR370C, strain arc18, stronger effect = lower value 0.962 | S. cerevisiae deletion strains, locus YLR371W, strain rom2, stronger effect = lower value 0.989 | S. cerevisiae deletion strains, locus YLR384C, strain iki3, stronger effect = lower value 1.04 | S. cerevisiae deletion strains, locus YLR418C, strain cdc73, stronger effect = lower value 0.921 | S. cerevisiae deletion strains, locus YML016C, strain PPZ1, stronger effect = lower value 0.992 | S. cerevisiae deletion strains, locus YML032C, strain rad52, stronger effect = lower value 0.972 | S. cerevisiae deletion strains, locus YML120C, strain ndi1, stronger effect = lower value 0.939 | S. cerevisiae deletion strains, locus YML124C, strain tub3, stronger effect = lower value 1 | S. cerevisiae deletion strains, locus YMR078C, strain ctf18, stronger effect = lower value 0.983 | S. cerevisiae deletion strains, locus YMR125W, strain sto1, stronger effect = lower value 0.995 | S. cerevisiae deletion strains, locus YMR129W, stronger effect = lower value 0.966 | S. cerevisiae deletion strains, locus YMR223W, strain ubp8, stronger effect = lower value 0.978 | S. cerevisiae deletion strains, locus YMR231W, strain pep5, stronger effect = lower value 1.02 | S. cerevisiae deletion strains, locus YMR263W, strain SAP30, stronger effect = lower value 0.986 and 0.997 | S. cerevisiae deletion strains, locus YMR307W, strain GAS1, stronger effect = lower value 1.04 and 0.999 | S. cerevisiae deletion strains, locus YNL067W, strain RPL9B, stronger effect = lower value 0.987 | S. cerevisiae deletion strains, locus YNL071W, strain lat1, stronger effect = lower value 1.01 | S. cerevisiae deletion strains, locus YNL128W, strain TEP1, stronger effect = lower value 0.965 | S. cerevisiae deletion strains, locus YNL153C, strain GIM3, stronger effect = lower value 0.974 | S. cerevisiae deletion strains, locus YNL183C, strain NPR1, stronger effect = lower value 0.937 | S. cerevisiae deletion strains, locus YNL197C, strain WHI3, stronger effect = lower value 1.1 | S. cerevisiae deletion strains, locus YNL209W, strain ssb2, stronger effect = lower value 1.02 | S. cerevisiae deletion strains, locus YNL224C, strain SQS1, stronger effect = lower value 1.01 | S. cerevisiae deletion strains, locus YNL233W, strain BNI4, stronger effect = lower value 0.985 | S. cerevisiae deletion strains, locus YNL250W, strain rad50, stronger effect = lower value 0.986 | S. cerevisiae deletion strains, locus YNL271C, strain bni1, stronger effect = lower value 1.01 | S. cerevisiae deletion strains, locus YNL298W, strain CLA4, stronger effect = lower value 1.01 | S. cerevisiae deletion strains, locus YNL307C, strain MCK1, stronger effect = lower value 0.927 | S. cerevisiae deletion strains, locus YNL322C, strain KRE1 (second series), stronger effect = lower value 1.03 | S. cerevisiae deletion strains, locus YNL322C, strain KRE1, stronger effect = lower value 0.99 | S. cerevisiae deletion strains, locus YNR049C, strain mso1, stronger effect = lower value 0.991 | S. cerevisiae deletion strains, locus YNR052C, strain pop2, stronger effect = lower value 0.996 | S. cerevisiae deletion strains, locus YOL006C, strain TOP1, stronger effect = lower value 0.848 | S. cerevisiae deletion strains, locus YOL012C, strain htz1 0.998 | S. cerevisiae deletion strains, locus YOL147C, strain pex11, stronger effect = lower value 1 | S. cerevisiae deletion strains, locus YOR061W, strain CKA2, stronger effect = lower value 0.972 | S. cerevisiae deletion strains, locus YOR069W, strain VPS5, stronger effect = lower value 0.991 | S. cerevisiae deletion strains, locus YOR070C, strain gyp1, stronger effect = lower value 0.963 | S. cerevisiae deletion strains, locus YOR080W, strain dia2, stronger effect = lower value 1 | S. cerevisiae deletion strains, locus YOR083W, strain WHI5 (second series), stronger effect = lower value 0.874 | S. cerevisiae deletion strains, locus YOR106W, strain vam3, stronger effect = lower value 0.92 | S. cerevisiae deletion strains, locus YOR136W, strain idh2, stronger effect = lower value 0.986 | S. cerevisiae deletion strains, locus YOR144C, strain elg1, stronger effect = lower value 1 | S. cerevisiae deletion strains, locus YOR184W, strain ser1, stronger effect = lower value 0.894 | S. cerevisiae deletion strains, locus YOR231W, strain MKK1, stronger effect = lower value 0.984 | S. cerevisiae deletion strains, locus YOR265W, strain rbl2, stronger effect = lower value 0.992 | S. cerevisiae deletion strains, locus YOR316C, strain cot1, stronger effect = lower value 0.995 | S. cerevisiae deletion strains, locus YPL051W, strain arl3, stronger effect = lower value 0.954 | S. cerevisiae deletion strains, locus YPL055C, strain LGE1, stronger effect = lower value 0.924 | S. cerevisiae deletion strains, locus YPL078C, strain atp4, stronger effect = lower value 0.956 | S. cerevisiae deletion strains, locus YPL106C, strain sse1, stronger effect = lower value 1.07 | S. cerevisiae deletion strains, locus YPL240C, strain hsp82, stronger effect = lower value 1.02 | S. cerevisiae deletion strains, locus YPL241C, strain CIN2, stronger effect = lower value 0.986 and 1 | S. cerevisiae deletion strains, locus YPL256C, strain CLN2, stronger effect = lower value 0.965 | S. cerevisiae deletion strains, locus YPR119W, strain clb2, stronger effect = lower value 0.995 | S. cerevisiae deletion strains, locus YPR141C, strain kar3, stronger effect = lower value 0.996 | S. cerevisiae deletion strains, locus YPR163C, strain tif3, stronger effect = lower value 1 | S. cerevisiae deletion strains, locus YPR167C, strain met16, stronger effect = lower value 0.986 | S. cerevisiae deletion strains, strain wtn01, stronger effect = lower value 0.989 | S. cerevisiae strains, strain wild type, stronger effect = lower value 0.993
